Assay results as given in PubChem BioAssay (NCI).
Compounds without any hit were thinned out: in the full panel of roughly 83,000, 20% have a hit.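 In brief: 96-well plates, 48 h treatment, single concentration, percent growth endpoint.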 Calls of active or inactive are those of the source. The calls were made as follows: active = growth percent below 10; inactive = the rest.

Experiments:
Assay in all cases: NCI-60 one-dose screen, 48 h (100 = growth as untreated, 0 = no growth, -100 = all killed)
Details in all cases: 10 µM unless noted
[1] = test system: NCI-H23 lung
[2] = test system: NCI-H226 lung
[3] = test system: NCI-H322M lung
[4] = test system: HOP-62 NSCLC
[5] = test system: NCI-H460 lung
[6] = test system: HOP-92 NSCLC
[7] = test system: NCI-H522 lung
[8] = test system: A549/ATCC NSCLC
[9] = test system: 786-0 renal
[10] = test system: COLO 205 colon
[11] = test system: DU-145 prostate
[12] = test system: K-562 leukemia
[13] = test system: MALME-3M melanoma
[14] = test system: MDA-MB-231 breast
[15] = test system: RXF 393 renal
[16] = test system: SF-268 CNS
[17] = test system: SF-295 CNS
[18] = test system: SF-539 CNS
[19] = test system: UACC-257 melanoma
[20] = test system: M14 melanoma

Measured: growth

Cc1cc(O[C@@H]2O[C@@H](C)[C@H](O)[C@@H](O)[C@H]2O)c2c3c(c(O[C@@H]4O[C@@H](C)[C@H](O)[C@@H](O)[C@H]4O)cc2c1)C(=O)c1c(O)cccc1C3=O
inactive: [1] 95.4% | [2] 52.1% | [3] 95.4% | [4] 77.4% | [5] 84.8% | [6] 76.1% | [7] 64.8% | [8] 76.8% | [9] 24.4% | [10] 94.5% | [11] 98% | [12] 79.6% | [13] 107% | [14] 86.3% | [15] 29.6% | [16] 56.3% | [17] 79% | [18] 92.5% | [19] 87.2% | [20] 82.6%

CCC(CC(C)C)Nc1ccc(NC(CC)CC(C)C)cc1 (stereo not given)
inactive: [1] 77.7% | [2] 76.5% | [3] 107% | [4] 105% | [5] 94.5% | [7] 14.6% | [8] 89.2% | [9] 93.1% | [10] 76.9% | [11] 103% | [13] 97.7% | [14] 93.1% | [15] 96.5% | [16] 72.2% | [17] 95.3% | [18] 107% | [19] 92.4% | [20] 99.4%
active: [6] -13.1% | [12] -4.28%

CC(C)CNCC(=O)Nc1ccc(Cc2ccc(NC(=O)CNCC(C)C)cc2)cc1
inactive: [1] 84% | [2] 68.6% | [3] 78.2% | [4] 59.1% | [5] 43.1% | [6] 38.4% | [7] 48.3% | [8] 65% | [9] 42.8% | [10] 53.8% | [11] 58.3% | [15] 46.7% | [16] 59.7% | [17] 78.5% | [18] 77.8% | [19] 62.6% | [20] 38.6%
active: [12] -27.7% | [13] -23% | [14] -0.499%

CN1CCN(C(=O)/C=C/c2ccc([N+](=O)[O-])o2)CC1
active: [7] 4.39% | [15] -14.9% | [19] 1.85%
inactive: [1] 98.1% | [2] 110% | [3] 111% | [4] 134% | [5] 91% | [6] 85.9% | [8] 53.8% | [9] 110% | [10] 76.2% | [11] 92.6% | [12] 86.6% | [13] 22.6% | [14] 87.8% | [16] 87.6% | [17] 134% | [18] 107% | [20] 92.4%

COc1cc(NS(C)(=O)=O)ccc1Cc1c2ccccc2nc2ccccc12
inactive: [1] 11.2% | [3] 75.2% | [6] 21.2% | [7] 43.2% | [10] 29.8% | [11] 11% | [12] 18.2% | [13] 14.8% | [14] 53.2% | [16] 22.4% | [19] 25% | [20] 10%
active: [2] -17.5% | [4] -13.9% | [5] -1.15% | [8] -11.8% | [9] -10.6% | [15] -13.4% | [17] 3.77% | [18] -28.5%

Cc1ccc(N(CC2=NCCN2)c2cccc(O)c2)cc1
inactive: [1] 100% | [2] 100% | [3] 91.5% | [4] 103% | [5] 107% | [6] 91.2% | [7] 102% | [8] 98.8% | [9] 96.8% | [10] 119% | [11] 112% | [12] 86.3% | [13] 90.4% | [14] 113% | [15] 98.5% | [16] 107% | [17] 83.3% | [18] 106% | [19] 103% | [20] 103%

c1nc(SC2=NCCN2)c2[nH]cnc2n1
inactive: [1] 46.2% | [2] 46.9% | [3] 36.3% | [4] 23.2% | [5] 66.5% | [6] 36.2% | [7] 25% | [8] 82.9% | [9] 22.7% | [10] 56.8% | [11] 37.3% | [12] 14.3% | [13] 47.3% | [14] 37.7% | [15] 59.7% | [16] 46.5% | [17] 29.1% | [18] 24.3% | [19] 66.8% | [20] 14.7%

CN1C(=O)C2(NN=C(c3cccc4ccccc34)S2)c2ccccc21 (stereo not given)
active: [6] -1.68% | [8] 9.72%
inactive: [1] 50.4% | [2] 46.1% | [3] 44.4% | [4] 13.9% | [5] 14.6% | [7] 41.1% | [9] 33.5% | [10] 23.5% | [11] 50.3% | [12] 11.8% | [13] 63.5% | [14] 46% | [15] 79% | [16] 37.6% | [17] 29.7% | [18] 49.1% | [19] 50.6% | [20] 17.3%

Cc1nccc2c3ccc(OCc4cn(-c5ccc(Br)cc5)nn4)cc3n(CCCc3ccccc3)c12
inactive: [1] 51.2% | [2] 91% | [3] 91.1% | [4] 110% | [5] 33.4% | [6] 99.7% | [7] 84.9% | [8] 12.2% | [10] 40.7% | [11] 48.6% | [12] 14.9% | [17] 98.2%
active: [9] -71.4% | [13] -61.1% | [14] -1.95% | [15] -26.2% | [16] -15.5% | [18] -59.8% | [19] -20% | [20] -81.7%

COc1ccc2c(-c3ccc(F)cc3)c(C#N)c(=NC(C)=O)oc2c1
active: [7] 5.83% | [12] 8%
inactive: [1] 53.8% | [2] 89.6% | [3] 58.2% | [4] 62.8% | [5] 23.3% | [6] 70.6% | [8] 53.4% | [9] 33.4% | [10] 106% | [11] 49.6% | [13] 53.7% | [14] 54.7% | [15] 36% | [16] 52.7% | [17] 37.9% | [18] 28.4% | [19] 72% | [20] 19.8%

CC[C@@]1(O)C(=O)OCc2c1cc1n(c2=O)Cc2c-1nc1ccccc1c2/C=N/OC(C)(C)C
active: [1] -4.17% | [2] -78.7% | [4] -24.1% | [5] 1.16% | [6] -11.8% | [7] -47.8% | [8] -11% | [9] 2.49% | [10] -26.9% | [11] 6.82% | [12] 7.64% | [13] -15.3% | [15] -47.5% | [16] 2.41% | [17] -1.63% | [18] -24.4% | [19] -44% | [20] -18%
inactive: [3] 12.4% | [14] 24.2%

Nc1ncc(-c2ccc3ncnc(Nc4ccc(F)c(Cl)c4)c3c2)cn1
inactive: [1] 56.2% | [2] 55.5% | [3] 33% | [4] 57.5% | [5] 11.9% | [6] 31.9% | [7] 42.9% | [8] 34.6% | [10] 32.3% | [11] 43.3% | [12] 55.5% | [13] 36.3% | [14] 54.4% | [15] 32.9% | [16] 54.9% | [17] 16.2% | [18] 55.4% | [19] 101% | [20] 87.5%
active: [9] 6.18%

CCOc1ccc(NC2=C(Cl)C(=O)c3ccccc3C2=O)cc1
active: [12] -2.3%
inactive: [1] 39.6% | [2] 101% | [3] 105% | [4] 95.1% | [5] 97.9% | [6] 78.6% | [7] 62.7% | [8] 97% | [9] 94.7% | [10] 108% | [11] 102% | [13] 108% | [14] 80.2% | [15] 105% | [16] 94.2% | [17] 94.3% | [18] 90.9% | [19] 97.6% | [20] 68%

O=C(/C=C/c1ccco1)c1cccc(Nc2nc(Nc3ccccc3)nc(Nc3ccccc3)n2)c1
inactive: [1] 57.6% | [2] 99.5% | [3] 34.6% | [4] 86.5% | [6] 49.1% | [7] 78.6% | [8] 20.1% | [9] 44% | [10] 62.3% | [11] 95% | [12] 64.4% | [13] 110% | [14] 67.9% | [15] 34.5% | [16] 92.9% | [17] 61.5% | [18] 94.4% | [19] 101% | [20] 92.1%
active: [5] 8.52%

Cc1c(F)cccc1NC(=O)c1sc2nc3c(cc2c1N)CCCCC3
inactive: [1] 79.6% | [2] 56.8% | [3] 85.8% | [4] 50.3% | [5] 56.7% | [6] 70.5% | [7] 20% | [8] 73.9% | [9] 75.7% | [10] 74.2% | [11] 69.1% | [12] 12.5% | [13] 55% | [14] 83.6% | [15] 69.5% | [16] 83.4% | [17] 55.3% | [18] 66.9% | [19] 52.3% | [20] 28.2%
